LASV entry inh: inhibitors of Lassa virus binding or cell entry; Lassa virus pseudotype entry inhibition, cell reporter; Potency, µM (titrated, usually from 37.9 µM), without a hit: top-dose activity change, negative = inhibition, actives largely listed as inhibitors; 300,000 tested, 1.2% active; AID 540256; calls by dose curve; tested in HEK293 cells; further: nearly all actives have a fitted effect of over 50% in size
VACV Venus inh: vaccinia inhibition (Venus reporter); Vaccinia virus Venus reporter expression, fluorescence; Potency, µM (top dose mostly 36.5 µM), for the others: at the top dose activity change, negative = inhibition, usual class: inhibitors; 330,000 tested, 0.46% active; AID 720580; calls by dose curve; tested in A549 cells; further: nearly all actives have a fitted effect of over 30% in size
VACV mCherry inh: vaccinia inhibition (mCherry reporter) | Vaccinia virus mCherry reporter infection, fluorescence | Potency, µM (titrated, usually from 36.5 µM), without a hit: at the top dose activity change, negative = inhibition, most hits filed as inhibitors | 310,000 tested, 0.63% active; calls by dose curve; tested in A549 cells; further: nearly all actives have a fitted effect of over 35% in size
MARV entry inh: inhibitors of Marburg virus binding or cell entry; Marburg virus pseudotyped entry inhibition, cell reporter; Potency, µM (titrated, usually from 37.8 µM), inactives show at the top dose activity change, negative = inhibition, usual class: inhibitors; 300,000 tested, 1.8% active; AID 540276; calls by dose curve; tested in HEK293 cells
Sm TGR block: S. mansoni TGR enzyme inhibition | Q962Y6 | 360,000 tested, 3% active | Potency, µM (highest dose often 114 µM), without a hit: at the top dose activity change, negative = inhibition, most hits filed as inhibitors | AID 485364 | purified TGR, DTNB reduction, TNB absorbance 405 nm; active means well fitted inhibition curve with a large enough effect; inconclusive means small, poorly fitted or top-dose-only effect; inactive means no such curve, though single readings can be large or run the other way; further: nearly all actives have a fitted effect of over 60% in size
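TGR 20 nM + NADPH 100 uM (dispensed conc.), cpd preinc 15 min RT; start with NADPH (500 uM addition) then DTNB (15 mM addition). Kinetic TNB absorbance, 405 nm filter. Four-parameter Hill fit across titration.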
FMDV antiviral: blocks foot and mouth disease virus | 410,000 tested, 1.2% active | AID 1159524 | FMDV antiviral cell-based qHTS | Potency, µM (top dose mostly 57.9 µM), without a hit: at the top dose activity change, negative = inhibition, usual class: inhibitors; calls by dose curve; tested in HEK293T cells; further: read-out not given here; nearly all actives have a fitted effect of over 45% in size
The depositor's hits bear a star; i = inactive; u = inconclusive; x = no result given; [ ] = another dose, or the depositor's remark. A selection: hits, their analogues and other compounds. The true share with any hit is near 5.4%. On the % scale 0 is the no-effect control and ±100 the full control effect; potency means the concentration at half of the fitted maximal effect.

SMILES	LASV entry inh	VACV Venus inh	VACV mCherry inh	MARV entry inh	Sm TGR block	FMDV antiviral
N#CN=c1snc(-c2ccccc2)n1-c1ccc(Br)cc1	x	u	3.2µM*	x	x	x
Cc1cc(N)c2ccccc2[n+]1CCCCCCCCCC[n+]1c(C)cc(N)c2ccccc21	u	u	-29%	10µM*	x	u
O=C(O)c1cccc(N/N=C/c2ccc(OC(F)(F)F)cc2)c1	u	-17%	u	u	7%	25µM*
Cc1oc(-c2ccccc2)nc1CS(=O)CC(=O)N1CCc2ccccc2C1 (stereo unspecified)	x	x	x	x	3.2µM*	6%
N=c1c2c(-c3ccccc3)c(-c3ccccc3)n(Cc3ccco3)c2ncn1Cc1ccccc1	1%	-6%	-10%	-8%	-3%	-9%
Cc1cccc(CNCCn2cc(C(=O)Nc3ccccc3)nn2)c1	x	-16%	-15%	x	x	10%
COc1ccccc1NC(=O)c1sc2nc(-c3cc4cc(Cl)ccc4oc3=O)[nH]c(=O)c2c1C	20%[46.1 µM]	17%	-5%	x	-13%	-6%
O=C(Cn1c(=O)c(C(F)(F)F)nc2ccccc21)Nc1cccc(Br)c1	2%[46.1 µM]	-2%	1%	x	7%	-1%
COC(=O)c1sccc1-c1ccc(C(N)=O)o1	x	x	x	x	50µM*	x
CCOc1ccc(C(=O)c2cn(CC(=O)Nc3ccc4c(c3)OCCO4)c3ccc(F)cc3c2=O)cc1	-2%[46.1 µM]	-22%	-23%	u	-3%	-11%
C=Cc1ccc(Cn2c(C(=O)O)c(CNC3CCCCC3)c3ccc(OC)cc32)cc1	-3%[46.1 µM]	-6%	-10%	x	-6%	7%
CCCCOc1ccc(S(=O)(=O)Nc2cccc(-c3ccc(N4CCOCC4)nn3)c2)cc1	-9%[46.1 µM]	-3%	-10%	x	5%	31%
COc1ccc(C(=O)O/N=C(\N)c2ccccn2)cc1	u	1%	i	u	3%	2µM*
CCOc1ccc(OCC)c(NC(=O)C2C3C=CC(O3)C2C(=O)NCc2ccco2)c1 (stereo unspecified)	4%	x	x	0%	50µM*	25%
Cc1nn(C(C)(C)C)c(OC(=O)c2ccc3c(c2)OCO3)c1S(=O)(=O)c1ccccc1	8.9µM*	u	x	u	1%	u
COC(=O)c1c(C)[nH]c(C(=O)OCc2csc(CC(=O)Nc3ccccc3C)n2)c1C	-7%	-18%	-11%	10µM*	x	-24%
CCN(CC)S(=O)(=O)c1ccc(C(=O)/C=C/c2ccc(-c3ccc([N+](=O)[O-])cc3)o2)cc1	x	x	x	x	16µM*	-11%
Cc1cccn2c(=O)c3cc(C(=O)NCc4ccc(F)cc4)c(=N)n(CCCN4CCOCC4)c3nc12	x	3%	-2%	x	x	4.5µM*
COc1ccc(N(C)S(=O)(=O)c2cccc(C(=O)Nc3ccc4c(c3)OCCO4)c2)cc1	u	-18%	i	10µM*	-1%	-10%
Cc1cccc(N(CC(O)CON=C2c3ccccc3-c3ccccc32)S(C)(=O)=O)c1 (stereo unspecified)	-4%	u	u	23µM*	0%	x
c1ccc(-c2noc(-c3ccc4ccccc4c3)n2)nc1	0.29µM*	x	x	1.6µM*	-3%	4µM*
COc1ccc(-c2cnc(SCC(=O)Nc3ccc4c(c3)OCO4)n2Cc2ccco2)cc1	u	-14%	-24%	u	-24%	u
O=C(O)C1CCC(=O)N1C1c2ccccc2Oc2ccccc21 (stereo unspecified)	x	0%	-1%	x	8%	-26%
O=C(/C=C/c1ccc(S(=O)(=O)N2CCOCC2)cc1)N1CCN(c2ccccc2)CC1	x	u	u	x	10%	32µM*
Cc1cccc(C)c1N1C(=O)[C@@H]2[C@H](ON(c3ccccc3)[C@H]2c2ccncc2)C1=O	x	x	x	-1%	x	x
SMILES	LASV entry inh	VACV Venus inh	VACV mCherry inh	MARV entry inh	Sm TGR block	FMDV antiviral
O=c1c(Cl)c(Cl)cnn1Cc1ccc(F)cc1	21µM*	x	x	u	20µM*	40µM*
Cc1cccc(C(=O)Nc2ccc3nc(SCC(=O)N4CCCC4)sc3c2)c1	-10%[46.1 µM]	-11%	-7%	16%[46.1 µM]	-2%	u
Cc1cc(C)cc(-n2ccnc2SCC(=O)Nc2ccc3c(c2)OCO3)c1	-16%[46.1 µM]	-8%	-13%	x	2%	u
O=C(N/N=C\c1cccc(OC(=O)c2ccco2)c1)c1ccc2c(c1)OCO2	15µM*	-10%	-21%	u	-17%	u
O=C(CCCCn1c(=O)c2ccccc2n(CC(=O)NC2CCCC2)c1=O)NC1CCCC1	13%	-7%	-15%	20%	-20%	-19%
c1ccc(CCN=C2CCCc3c2[nH]c2ccccc32)cc1	-3%[46.1 µM]	-25%	-21%	-1%[46.1 µM]	56µM*	-16%
C[C@@H](NC(=O)c1coc(=O)c(Br)c1)c1ccccc1	u	-8%	x	u	1%	40µM*
Cc1ccc(S(=O)(=O)NCc2nc(-c3cccc(C)c3)no2)cc1	8%[46.1 µM]	-6%	-11%	9%[46.1 µM]	0%	7%
COC(=O)CC=C[C@@H](C)[C@@H](COc1ccccc1Br)OC	x	x	x	12%[14.2 µM]	x	x
COc1ccc(CCC(=O)NC2CC(=O)N(c3ccc(F)cc3)C2)cc1 (stereo unspecified)	2%[46.1 µM]	-7%	-16%	x	7%	-12%
CCc1cccc2c(-c3ccc(F)cc3)nc(SCC(=O)Nc3ccccc3)nc12	12%[46.1 µM]	-5%	-8%	19%[46.1 µM]	1%	-8%
O=C(c1cccc(F)c1F)N1CCOc2ccc(CN3CCN(Cc4ccccn4)CC3)cc2C1	x	-11%	-15%	x	x	10%
COc1ccc(NC(=O)CSc2cn(CCNC(=O)c3c(F)cccc3F)c3ccccc23)cc1	-8%[46.1 µM]	-5%	-6%	-19%[46.1 µM]	0%	22%
Cn1c(SCC(=O)Nc2ccc(Cl)cc2F)nnc1-c1ccco1	-11%[46.1 µM]	-7%	-12%	u	35µM*	17%
Cc1ccc(Cl)cc1N(C)C(=O)c1cc2c(Cl)nc3ccccc3c2s1	u	-3%	3%	2%[46.1 µM]	19%	-3%
CCOc1cc2[nH]c(=O)n(CCCCC(=O)N3CCN(c4ccc(OC)cc4)CC3)c(=O)c2cc1OCC	-20%[46.1 µM]	-20%	-9%	x	u	u
CCN1CCN(c2ccc(S(=O)(=O)N3CCCCC3)cc2NC(=O)/C=C/c2ccc(OC)c(OC)c2)CC1	17%	-22%	-10%	u	-1%	-15%
CS(=O)(=O)c1ncc(Cl)c(C(=O)Nc2c(C(=O)Nc3ccccc3)oc3ccccc23)n1	0%[46.1 µM]	u	u	-24%[46.1 µM]	6%	28µM*
CC(C)(C)C(=O)/C(=C/c1ccncc1)n1cncn1	10µM*	x	x	4.1µM*	x	11µM*
CCCCCCCCCn1c2c(c(=N)c3c1CCC3)CCCC2	4.1µM*	u	u	u	0%	10µM*
Cc1ccc(-c2nc(=S)c3c(n2Cc2ccco2)CCCC3)cc1	-2%	0%	x	2%	8.9µM*	-5%
O=C1CC(N2CCN(c3ccc(Cl)cc3)CC2)C(=O)N1c1ccc(F)cc1 (stereo unspecified)	x	x	x	x	u	-29%
CC(=O)OC(C)(C)/C=C/C(=O)[C@](C)(O)C1[C@H](O)C[C@@]2(C)C3CC=C4C(C=C(O[C@@H]5O[C@H](CO)[C@@H](O)[C@H](O)[C@H]5O)C(=O)C4(C)C)[C@]3(C)C(=O)C[C@]12C (stereo partly specified)	x	22µM*	-12%	x	x	0%
CCOc1ccc(NS(=O)(=O)c2ccc(C(=O)NNC(=O)c3ccccc3O)cc2)cc1	u	u	7.1µM*	u	-12%	-8%
COc1ccc(CNC(=O)c2sc(=O)n(Cc3ccc(C)cc3)c2C)cc1OC	x	-4%	i	x	x	25µM*
